Bioassay records from PubChem.
JMJD2A Tudor inh: inhibitors of human JMJD2A Tudor domain; Potency, µM (highest dose often 114 µM), inactives show at the highest dose activity change, negative = inhibition, hits mostly inhibitors; O75164; AlphaScreen JMJD2A-Tudor / H3K4me3 peptide binding; 390,000 tested, 4.4% active; further: on the % scale 0 is the no-effect control and ±100 the full control effect; nearly all actives have a fitted effect of over 50% in size
Target sequence (O75164 whole entry, looked up, the tested form may be a part): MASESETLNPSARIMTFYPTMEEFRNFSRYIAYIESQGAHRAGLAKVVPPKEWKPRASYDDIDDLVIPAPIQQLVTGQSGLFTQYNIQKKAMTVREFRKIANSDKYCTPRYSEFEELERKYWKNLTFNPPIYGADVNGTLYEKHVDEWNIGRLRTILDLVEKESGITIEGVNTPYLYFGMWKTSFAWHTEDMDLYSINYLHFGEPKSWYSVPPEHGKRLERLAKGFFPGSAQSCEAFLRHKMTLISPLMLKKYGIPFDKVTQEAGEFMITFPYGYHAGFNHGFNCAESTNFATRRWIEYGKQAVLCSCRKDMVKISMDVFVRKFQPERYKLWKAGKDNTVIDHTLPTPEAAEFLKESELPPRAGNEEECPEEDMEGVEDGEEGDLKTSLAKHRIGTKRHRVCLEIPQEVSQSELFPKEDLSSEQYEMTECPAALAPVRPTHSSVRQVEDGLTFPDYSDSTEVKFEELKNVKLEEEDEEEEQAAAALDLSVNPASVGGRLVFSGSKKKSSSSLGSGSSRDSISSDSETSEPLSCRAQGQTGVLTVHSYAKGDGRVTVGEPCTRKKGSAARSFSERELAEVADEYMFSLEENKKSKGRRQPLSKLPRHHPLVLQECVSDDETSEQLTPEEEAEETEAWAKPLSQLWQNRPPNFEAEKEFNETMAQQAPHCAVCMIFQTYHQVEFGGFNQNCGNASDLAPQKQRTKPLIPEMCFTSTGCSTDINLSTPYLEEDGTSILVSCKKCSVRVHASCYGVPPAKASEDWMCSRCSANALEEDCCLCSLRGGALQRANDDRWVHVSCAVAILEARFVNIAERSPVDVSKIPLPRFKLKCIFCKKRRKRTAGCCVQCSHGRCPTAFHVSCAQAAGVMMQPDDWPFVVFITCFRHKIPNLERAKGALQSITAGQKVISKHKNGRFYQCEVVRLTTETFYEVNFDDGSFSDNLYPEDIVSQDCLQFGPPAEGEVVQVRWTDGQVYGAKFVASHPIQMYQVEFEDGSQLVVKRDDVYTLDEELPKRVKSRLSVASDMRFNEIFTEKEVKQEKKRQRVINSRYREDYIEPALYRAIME
G9a block: inhibitors of human histone lysine methyltransferase G9a; AID 504332; G9a H3K9 monomethylation, AlphaScreen, 2 h; 350,000 tested, 8.8% active; Potency, µM (highest dose often 102 µM), for the others: at the top dose activity, negative = inhibition, actives largely listed as inhibitors; Q96KQ7; further: on the % scale 0 is the no-effect control and ±100 the full control effect; nearly all actives have a fitted effect of over 75% in size
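Using a bead-based AlphaScreen, monomethylated H3K9 product from 2 h room-temperature reactions (G9a 20 nM, peptide 500 nM, SAM 20 uM) was detected with 0.5 ug/mL rabbit anti-H3K9me1 antibody.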
BAZ2B block: BAZ2B (human) inhibition. AlphaScreen BAZ2B-H3K14Ac peptide displacement. Potency, µM (series often up to 114 µM), without a hit: at the highest dose activity change, negative = inhibition, hits mostly inhibitors. 360,000 tested, 4.4% active. AID 504333; further: on the % scale 0 is the no-effect control and ±100 the full control effect; nearly all actives have a fitted effect of over 60% in size
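Complex of BAZ2B and biotin-H3K14Ac (50 nM apiece) forms over 30 min at RT, then faces library compounds up to 110 uM for another 30 min; AlphaScreen beads added, 20 min dark incubation, luminescence read.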
Sfp inh: Sfp phosphopantetheinyl transferase inhibition. Biochemical Sfp PPTase activity, qHTS. 310,000 tested, 3.5% active. Potency, µM, inactives show largest response in the series, negative = inhibition, hits mostly inhibitors. Q9F4F7;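 further: the enzyme is Sfp with the accession as filed and its product quenches rhodamine fluorescence; 0% = enzyme reaction without inhibitor and -100% = no enzyme wells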
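Reaction rates are the 30-min fluorescence difference (ex 525, em 598 nm) in wells containing 15 nM Sfp, 5 uM rhodamine-CoA and 12.5 uM BHQ-2-YbbR at pH 7.6 with 10 mM MgCl2.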
HP1b binding inh: inhibitors of HP1-beta chromodomain binding to methylated histone tails; AID 540317; 390,000 tested, 0.56% active; Potency, µM (top dose mostly 114 µM), inactives show at the top dose activity change, negative = inhibition, hits mostly inhibitors; AlphaScreen HP1-beta / biotin-H3K9me3 peptide binding; further: nearly all actives have a fitted effect of over 70% in size
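HP1-beta protein (50 nM final) preincubated 30 min at room temperature with biotinylated H3(1-18)K9me3 peptide (50 nM) in PBS pH 7.4, 0.01% Tween-20, then compound added for 30 min. AlphaScreen streptavidin donor/nickel chelate acceptor beads (10 ug/mL final), 30 min dark, luminescence read.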
TDP1 inh: TDP1 (human) enzyme inhibition; Q9NUW8; recombinant TDP1, AlphaScreen DNA substrate cleavage; Potency, µM (titrated, usually from 130 µM), for inactives: at the highest dose activity change, negative = inhibition, most hits filed as inhibitors; 350,000 tested, 0.28% active; AID 485290; further: on the % scale 0 is the no-effect control and ±100 the full control effect; nearly all actives have a fitted effect of over 40% in size
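E. coli-derived human Tdp1, 1 nM final. Cpd preinc 15 min RT; substrate 15 nM final, 5 min RT; AS bead mix 10 ug/ml final, 10 min RT. Signal loss = tyrosine-FITC cleavage. No-enzyme wells = max signal.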
Numbers without * were called inactive; ? = inconclusive; . = not tested or not shown; [ ] = another dose, or the depositor's remark. Sampled rows, rich in hits. Any-hit rate of the full collection: about 12%. The call rests on the fitted dose curve; in most records, active means well fitted curve in the direction sought with a large enough effect; inconclusive means small, poorly fitted or top-dose-only effect, or another doubt; inactive means no such curve, though single readings can be large; an effect the other way counts as inactive or inconclusive. Potency means the concentration at half of the fitted maximal effect.

SMILES	JMJD2A Tudor inh	G9a block	BAZ2B block	Sfp inh	HP1b binding inh	TDP1 inh
O=C(N/N=C/c1cc([N+](=O)[O-])ccc1O)c1ccc(COc2ccc3c(c2)CCC3)o1	?	.	44.7µM*	12.1%	?	?
CCOC(=O)c1c(C)[nH]c(C)c1S(=O)(=O)NCC(=O)Nc1cccc(C#N)c1	-16.2%	2.1%[59 µM]	-1.6%	.	-2.8%	5.3%
CN(C(=O)/C=C/c1ccco1)c1ccccc1C(=O)O	-10.8%	25.1µM*	?	50.1µM*	60.1%	.
CC(=O)Nc1ccc(NC(=O)c2ccc(-c3ccccc3Cl)o2)cc1	-22.8%	-34.3%	4.7%	.	13.4%	.
O=C(CSc1nc2c(c(=O)n1-c1ccc(Cl)cc1)SCC2)Nc1ccc2c(c1)OCCO2	-19.9%	44.7µM*	5.4%	13.0%	36.1%	8.2%
CCOc1cc(/C=N/Nc2ncnc(Cl)c2N)ccc1O	-27.1%	?	-27.4%	-76.1%	-10.0%	8.3%
COc1ccc(OC)c(CCNC(=O)CCn2c(=O)c3cccn3c3cccnc32)c1	-22.0%	-7.0%[59 µM]	-10.1%	.	-1.7%	2.6%
Cc1cccc(CNc2ncnc3ccc(-c4cccc(C)c4)cc23)c1	.	-5.1%[12.7 µM]	-4.3%	.	.	.
Cc1ccc[n+](CC(=O)c2ccc(Br)cc2)c1	-11.8%	-3.6%[59 µM]	4.8%	13.8%	38.0%	.
N#CCCn1c(=O)c(-c2cccs2)nc2cnc(N3CCOCC3)nc21	.	5.8%[0.501 µM]	.	28.8%	.	.
CCc1ccccc1NC(=O)Cn1c(=O)oc2ccccc21	11.0%	7.4%[59 µM]	1.1%	.	45.6%	4.5%
COc1ccc(COc2cc(-c3cccc(OC)c3)nc3ccc(NC(C)=O)cc23)cc1	?	1.3%[59 µM]	-8.6%	?	15.8%	-1.0%
CC(Oc1ccccc1)C(=O)Nc1nnc(S(=O)(=O)N(C)c2ccccc2)s1 (stereo not drawn)	-14.6%	19.1%	-15.2%	15.2%	33.4%	4.6%
O=C(Nc1cccc(F)c1)N1CC[C@@]2(CCCN(C(=O)c3csnn3)C2)C1	.	-0.3%[12.7 µM]	.	16.4%	.	.
COC(=O)c1ccccc1NC(=O)c1cc(C2CC2)on1	19.7%	4.4%[59 µM]	3.7%	3.2%	93.7%	-7.6%
CCOC(=O)CSc1nnc(CNc2ccc(Cl)cc2)n1Cc1ccccc1	-24.8%	-14.5%[59 µM]	8.3%	2.1%	13.6%	0.0%
CCOC(=O)c1c(-c2cccs2)csc1NC(=O)CC(C)C	77.0%	19.0%[12.7 µM]	36.1%	-12.1%	152.5%	.
Cc1ccc(OCC(=O)Nc2ccccc2C(=O)OCc2cc(=O)n3ccsc3n2)cc1	?	?	?	.	69.8%	-3.8%
Cc1c(C(=O)N(C)CCC#N)oc2ccc(S(=O)(=O)N3CCOCC3)cc12	-30.1%	19.6%[59 µM]	1.2%	9.6%	20.7%	0.0%
CCOc1cc2c3c(c1)C(C)=CC(C)(C)N3C(=O)C2=O	-27.1%	?	?	14.3%	?	7.2%
CCCN1CCOC(CC(=O)Nc2ccc([N+](=O)[O-])cc2)C1=O (stereo not drawn)	-6.0%[11.4 µM]	20µM*	1.7%	2.7%	-2.9%	5.3%
Cc1cc(C(=O)N/N=C/c2cc(Cl)cc([N+](=O)[O-])c2O)c2ccccc2n1	56.2µM*	?	39.8µM*	1.3%	?	0.0%
CCc1c(C)nc2nncn2c1NCc1ccccc1	3.5%	-2.0%[59 µM]	-2.6%	.	33.7%	2.3%
Cc1nnc(SCC(=O)NCC(=O)Nc2ccc(F)c(F)c2F)n1Cc1ccccc1	-14.5%	28.5%	.	-17.4%	9.3%	8.0%
C[C@H](NC(=O)[C@@H]1Cc2ccccc2CN1)C(=O)NCC1CCCO1 (stereo partly drawn)	?	39.8µM*	-3.8%	14.1%	19.1%	1.5%
SMILES	JMJD2A Tudor inh	G9a block	BAZ2B block	Sfp inh	HP1b binding inh	TDP1 inh
COc1ccc(C(=O)/C=C/c2ccc(OCc3ccccc3)cc2)cc1CSCC(=O)O	56.2µM*	55.7%	-6.2%	8.4%	-16.6%	3.8%
C#CCOCCOCCOCCNc1nc(N2CCOCC2)nc(N2CCN(C(=O)[C@H](CCC(=O)O)n3cc([C@@H](N)CCCCN)nn3)CC2)n1	-19.3%	.	.	.	37.4%	4.9%
NC(=O)COc1c(-c2ccco2)oc2ccccc2c1=O	-14.0%	-50.4%	-5.8%	89.1µM*	8.6%	3.8%
Fc1cccc(Cl)c1CNn1cn[nH]c1=S	50.1µM*	8.91µM*	-34.2%	-3.9%	55.3%	-4.9%
CCOC(=O)C1=C(CSc2nc(-c3ccncc3)ccc2C#N)OC(N)=C(C#N)C1c1ccc(OC)cc1 (stereo not drawn)	?	39.8µM*	?	?	8.4%	7.0%
CC(Sc1nnc(NC2CC2)s1)C(=O)Nc1ccc(N2CCOCC2)cc1 (stereo not drawn)	-1.4%	44.7µM*	-18.6%	.	16.1%	-6.2%
O=C(/C=C/c1ccc(N2CCCCC2)c([N+](=O)[O-])c1)c1ccc(S(=O)(=O)N2CCCC2)cc1	-22.1%	4.47µM*	?	3.6%	?	11.3%
O=C1CC(N2CCC(c3nc4ccccc4[nH]3)CC2)C(=O)N1c1ccccc1F (stereo not drawn)	-18.9%	35.5µM*	-22.2%	8.4%	-4.2%	2.6%
O=C(CN1C(=O)C2CC=CCC2C1=O)OCC(=O)c1ccc(Cl)c([N+](=O)[O-])c1 (stereo not drawn)	-19.3%	.	-6.9%	0.3%	12.7%	2.5%
Nc1nc(Cl)nc2c1ncn2[C@@H]1O[C@H](COP(=O)(O)OP(=O)(O)OP(=O)(O)O)[C@@H](O)[C@H]1O	.	26.7µM*	.	.	.	.
O=S(=O)(NCc1nc2cccnc2n1Cc1ccccc1)c1ccc2c(c1)CCCC2	-32.3%	-8.0%[59 µM]	-11.0%	.	25.3%[57 µM]	4.4%
CC(=O)c1cccc(NC(=S)NC(=O)c2cccc(C)c2)c1	?	25.1µM*	-37.5%	-4.4%	-14.4%	5.6%
CCn1c(C)cc(/C=C2\NC(=O)N(CC(=O)Nc3cccc(C)c3)C2=O)c1C	-18.7%	?	?	-5.5%	11.5%	4.9%
CCCCc1ccc(NC(=S)NCc2cccc(OC)c2)cc1	0.0%	20.7%	-1.3%	3.1%	47.4%	5.4%
COc1ccc(CC(=O)N(C)Cc2ccc(OC(F)F)cc2)cc1S(=O)(=O)N1CCOCC1	-3.4%	.	.	.	74.8%	.
COc1cccc(/C=C/C(=O)OCC(=O)NCCC2=CCCCC2)c1	8.91µM*	-1.9%	-28.5%	13.4%	21.0%	-2.6%
COc1cc(NC(=S)Nc2cccnc2)cc(OC)c1OC	-22.7%	50.1µM*	-4.9%	?	23.0%	-2.0%
CCCCCCn1c(-c2ccco2)nc2oc3cc(OC)ccc3c(=O)c2c1=O	-18.7%	20µM*	-26.0%	4.7%	35.0%	-1.0%
